# Measurements: PubChem BioAssay AID588492 (Sanford-Burnham Center for Chemical Genomics, 2011)
# Where “and” joins values, the source holds several entries; their conditions need not be identical. Identical values can stand only once. Among all 360,000 compounds or so, about 2,300 (0.64%) were called active. This is one part of a sample in which actives are shown more often than they occur.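 Rule for the calls: active = compounds giving at least 50% protection of heart cells from peroxide-induced death in the single-dose screen, raw or plate-pattern-corrected value; inactive = the rest.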
# Test: cardioprotection against H2O2-induced cell death, primary screen, uHTS, H9c2 cells, ATPLite luminescence (AID 588492);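 note: 0% = DMSO wells with peroxide and 100% = DMSO wells without peroxide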
# Conditions: H9c2 cardiomyocytes, H2O2 injury protection, 2 h, at 20 µM, active compounds read high
row,Compound,protection from H2O2 cell death
1,CCCCNc1ccc(C(=O)Nc2cccc(C)n2)cc1[N+](=O)[O-],-6% (inactive)
2,COc1ccc(S(=O)(=O)NCCc2cc3ccc(C)c(C)c3[nH]c2=O)cc1,-9.7% (inactive)
3,CCN(CC)CCNc1ccc(Cl)cc1[N+](=O)[O-],9.1% (inactive)
4,COc1ccc(NC(=O)c2cc3nc(-c4ccccc4)cc(C)n3n2)cc1OC,36.7% (inactive)
5,CC1CCCCC1NC(=O)COc1ccc(C#N)cc1 (stereo not given),7% (inactive)
6,CCOC(=O)c1ccc(N/C(=N/S(=O)(=O)c2ccccc2)c2ccccc2)cc1,1.3% (inactive)
7,O=[N+]([O-])c1ccc2c(c1)C(N1CCOCC1)/C(=C/C1(O)CCCCC1)O2 (stereo not given),1.3% (inactive)
8,Cc1nc(N2CCOCC2)c2c(C)c(C(=O)Nc3ccc(C(F)(F)F)cc3)sc2n1,-3.8% (inactive)
9,Cc1ccc(S(=O)(=O)NCC2CCC(C(=O)N3CCOCC3)CC2)cc1 (stereo not given),3.4% (inactive)
10,Nc1nonc1-n1nnc(C(=O)N/N=C/c2cc(Br)ccc2O)c1CSC1=NCCS1,56.9% (active)
11,CC12CCC(=O)N1C(C(=O)Nc1ccc(F)c(F)c1F)CS2 (stereo not given),0.6% (inactive)
12,CCOc1cc(N2CCOCC2)c(OCC)cc1NC(=O)COC(=O)[C@H](Cc1c[nH]c2ccccc12)NC(C)=O,10.2% (inactive)
13,COc1ccc(NC(=O)CCS(=O)(=O)c2cc3c(cc2Cl)NC(=O)CO3)cc1OC,7.8% (inactive)
14,O=C(CN1C(=O)C2C3C=CC(C3)C2C1=O)Nc1nc(-c2ccccn2)cs1 (stereo not given),51.3% (active)
15,O=C(N/N=C/c1sc(N2CCCCC2)nc1-c1cccs1)c1cccnc1,56.3% (active)
16,O=C(O)Cn1c(Cc2ccccc2)nc2ccccc21,11.1% (inactive)
17,Cc1ccc(C)c(C(=O)COC(=O)Cn2[nH]c(=O)c3ccccc3c2=O)c1,82% (active)
18,O=C(OCC(=O)N1CCN(c2ccccc2)CC1)c1ccc([N+](=O)[O-])s1,-0.2% (inactive)
19,COc1cc(NS(=O)(=O)c2ccc3ccccc3c2)c2ncccc2c1,61.8% (active)
20,COc1ccc(-c2nn3c(-c4ccccc4)nnc3s2)cc1OC,63.1% (active)
21,COc1ccc(NS(=O)(=O)c2ccc(C)c(C(=O)NCC(c3cccs3)N3CCOCC3)c2)cc1 (stereo not given),-1.3% (inactive)
22,COc1ccc(/C=C2/S/C(=N/N=C3\CC4CCC3(C)C4(C)C)NC2=O)cc1 (stereo not given),-7.9% (inactive)
23,O=C1CCC/C=C/C[C@@H](CC(=O)N(CCO)Cc2ccccc2)C(=O)NC[C@H](c2ccccc2)O1,0.5% (inactive)

row,Compound,protection from H2O2 cell death
1,CCN(CC(=O)NC(=O)NCc1ccccc1)Cc1nc2ccccc2c(=O)[nH]1,7.1% (inactive)
2,COCCNC(=S)c1ccc(OC)cc1,5.4% (inactive)
3,Cn1c(C(=O)NCCN2CCc3ccccc3C2)cc2c(=O)[nH]c3ccccc3c21,19.2% (inactive)
4,Cc1nccn1-c1ccc(NC(=O)[C@H]2O[C@@H](n3cnc4c(N)ncnc43)[C@H](O)[C@@H]2O)cc1,4.5% (inactive)
5,Oc1ccccc1C=NC1CCCCC1N=Cc1ccccc1O (stereo not given),7.8% (inactive)
6,Cc1ccc(O)c(/C=N/NC(=O)COc2ccc3c(C)cc(=O)oc3c2)c1,38.5% (inactive)
7,Cn1cccc1C(=O)NC(=O)COC(=O)Cc1coc2ccc3ccccc3c12,-3.6% (inactive)
8,C[C@@H]1CC[C@]2(O[C@@H](CCO)C[C@H](O)[C@H]2O)O1,-5.8% (inactive)
9,Cc1occc1C(=O)N/N=C/c1ccc(-c2cccc([N+](=O)[O-])c2)o1,16.2% (inactive)
10,Cc1ccc(OCCNC(=O)CCNS(=O)(=O)c2ccc(Br)cc2)cc1,-2.6% (inactive)
11,Cc1c(CCC(=O)O)c(=O)oc2c(C)c(OCc3ccccc3Cl)ccc12,1.3% (inactive)
12,CC(=O)c1ccc(-c2cnc3c(NC=O)cc(-c4cccc(NS(C)(=O)=O)c4)cn23)cc1,64.4% (active)
13,CCOc1ccc(OCC)c(NC(=O)CSc2nnc(Cn3cnc4ccccc43)n2C)c1,-3.2% (inactive)
14,O=C(NCCN1C(=O)S/C(=C\c2cccnc2)C1=O)c1ccc(S(=O)(=O)N2CCCC2)cc1,0.9% (inactive)
15,CCOc1ccc2[nH]c(=O)c(CN(CCCO)S(=O)(=O)c3ccc(F)cc3)cc2c1,18.6% (inactive)
16,Cc1ccc(S(=O)(=O)N2CCC(C(=O)N[C@@H](C)C(=O)NCCc3ccccc3)CC2)cc1,2% (inactive)
17,CCOC(=O)c1nc(Nc2ccc(C(=O)OC)cc2)c2ccccc2n1,50.6% (active)
18,COC(=O)c1ccc(CSc2ccc3nnc(-c4ccccc4)n3n2)o1,80.8% (active)
19,S=c1ccc2ccccc2[nH]1,4.8% (inactive)
20,CC1CCC2(CC1)NC(=O)N(CC(=O)c1cccn1C)C2=O (stereo not given),7.1% (inactive)
21,N#CC1(NC(=O)COC(=O)Cc2n[nH]c(=O)c3ccccc23)CCCCC1,30.9% (inactive)
22,CC(C)=CCc1ccc(O)c(=O)cc1C(C)C,54.2% (active)
23,Cc1cc(C(=O)OCC(=O)NCc2ccco2)c(C)n1-c1ccccc1,-1.9% (inactive)

row,Compound,protection from H2O2 cell death
1,N#C/C(=C\c1ccc(-c2cccc([N+](=O)[O-])c2)o1)C(=O)NCCN1CCOCC1,55% (active)
2,CC(=NNC(=S)N1CCCCCC1)c1ccccn1,-14.3% (inactive)
3,O=C(Nc1cccc(-c2nc3ccccc3[nH]2)c1)c1ccc(C(=O)Nc2cccc(-c3nc4ccccc4[nH]3)c2)cc1,49.1% (active)
4,COc1ccc(CN2CCC(c3nc4ccc(Cl)cc4[nH]3)CC2)cc1,-3.8% (inactive)
5,COc1ccc2[nH]c(=O)c(CN(CC3CCCO3)C(=O)Nc3ccccc3)cc2c1 (stereo not given),11.7% (inactive)
6,O=c1c2ccccc2ncn1/N=C/c1ccccc1,-10.6% (inactive)
7,CC1(C(=O)OCC(=O)Nc2ncc(Cl)cc2Cl)CC1(Cl)Cl (stereo not given),-1.6% (inactive)
8,Cc1ccc2c(CSc3nncs3)cc(=O)oc2c1,-3.2% (inactive)
9,CCCn1c(N)c(C(=O)CSc2nnc(-c3cccnc3)n2-c2ccc(C)cc2C)c(=O)[nH]c1=O,22.9% (inactive)
10,CCOc1cc2c(Cl)ncnc2c(OCC)c1OCC,0.8% (inactive)
11,CCN(CC)CCCN1C(=O)C(=O)/C(=C(/O)c2c(C)nc3ccccn23)C1c1ccc(C)o1 (stereo not given),4.2% (inactive)
12,O=C(NCCN1C(=O)C2C3C=CC(C3)C2C1=O)Nc1ccccn1 (stereo not given),-2.9% (inactive)
13,Cn1c2c(c(=O)n(C)c1=O)C1c3ccccc3OCC1C(C)(C)O2 (stereo not given),11% (inactive)
14,C[C@@H]1CN([C@H](C)CO)S(=O)(=O)c2ccc(C#C[C@@H](C)O)cc2O[C@@H]1CN(C)Cc1ccc(-c2ccccc2)cc1,-5.2% (inactive)
15,O=C(CN1CCN(S(=O)(=O)c2cc(Cl)ccc2Cl)CC1)c1ccc(O)c(O)c1,55.1% (active)
16,COC(=O)[C@H]1[C@H]2C[C@H]3c4[nH]c5ccccc5c4CCN3C[C@@H]2CC[C@@H]1O,-2.1% (inactive) and 1% (inactive)
17,CN(Cc1ccccc1F)c1cc2c(c3c1ccn3C)C1CCC2O1 (stereo not given),-4.4% (inactive)
18,N#Cc1ccc(C(c2ccc(C#N)cc2)n2cncn2)cc1,2.5% (inactive)
19,COc1ccc2[nH]c(=O)c(CN(Cc3cccnc3)S(=O)(=O)c3ccccc3F)cc2c1,60.7% (active)
20,CCOc1ccc(NC(=O)[C@H](C)NC(=O)C2CC(=O)N(c3ccc(OC)cc3)C2)cc1 (stereo not given in full),-1.8% (inactive)
21,Cc1cc(O)ccc1NC1=CC(=O)CC(C)(C)C1,-13.4% (inactive)
22,Cc1cc(NC(=O)C(C)N2C(=O)c3ccccc3S2(=O)=O)no1 (stereo not given),6.5% (inactive)
23,COc1cc(CO)c(C2(CO)CCCC2)cc1OC,2.5% (inactive)

row,Compound,protection from H2O2 cell death
1,CC(C(=O)Nc1ccc(S(=O)(=O)N2CCCC2)cc1)N(C)Cc1ccc(F)cc1 (stereo not given),0.3% (inactive)
2,COc1cc(/C=N/NC(=O)c2cccnc2)ccc1OC(=O)c1cccc(Br)c1,27.2% (inactive)
3,O=C(COc1ccccc1)Nc1nonc1NC(=O)COc1ccccc1,-3.9% (inactive)
4,Cc1nc(NC(=O)c2ccc3c(c2)OCCO3)ccc1Br,-4.4% (inactive)
5,CC(C)(C)OC(=O)C[C@@H]1C/C=C\C[C@@H](CC(=O)N[C@H](CO)Cc2ccccc2)C(=O)NC[C@@H](c2ccccc2)OC1=O,51.6% (active)
6,O=C(CCS(=O)(=O)Cc1ccccc1)Nc1ccc2c(c1)OCCO2,0.6% (inactive)
7,Fc1ccc(-c2ccc(-c3nn4c(-c5ccco5)nnc4s3)o2)cc1,98.7% (active)
8,CCOC(=O)c1sc(NC(=O)C2CSC3(C)CCC(=O)N23)nc1C (stereo not given),4% (inactive)
9,CNc1nnc(-c2ccco2)s1,3.7% (inactive)
10,Cc1ccc(S(=O)(=O)Oc2ccc(/C=N/NC(=O)c3ccncc3)cc2)cc1,2.7% (inactive)
11,O=C(NCc1cccs1)C(=O)NCC1OCCCN1S(=O)(=O)c1ccc(F)cc1 (stereo not given),6% (inactive)
12,Cc1ccc(C)c(NC(=O)CSc2nc3c(oc4ccccc43)c(=O)n2-c2ccccc2)c1,-6.4% (inactive)
13,O=C(N/N=C/c1cccc2cccnc12)[C@H]1C[C@@H]1c1ccccc1,84.8% (active)
14,CCn1cc(C(=O)N[C@@H](C)C(=O)NCCO)c(=O)c2cc3c(cc21)OCO3,3% (inactive)
15,O=C(OCc1nnc(-c2ccccc2)o1)c1cc(=O)[nH]c2ccccc12,3.9% (inactive)
16,CCO[C@H]1OC(C(=O)N2CCOCC2)=C[C@@H](c2ccc3c(c2)OCO3)[C@@H]1CCCO,2.8% (inactive)
17,Cc1ccc(N/C(N)=N/c2nc(C(F)(F)F)cc(C(F)(F)F)n2)cc1,-14.8% (inactive)
18,O=C1OC[C@@H]2CCCN2C(=O)[C@H](CC(=O)N(CCO)Cc2ccccc2)C/C=C\CC[C@@H]1Cc1ccc(F)cc1,2.9% (inactive)
19,COc1ccc(S(=O)(=O)N2CCN(C(=S)NCC3CCCO3)CC2)cc1OC (stereo not given),-4.4% (inactive)
20,CCOCCCNC(=O)C(NC(=O)c1ccc(=O)[nH]c1)c1ccc(Cl)cc1 (stereo not given),-7.9% (inactive)
21,COc1ccc(C(=O)NNC(=O)c2cc(C)[nH]n2)cc1,7.7% (inactive)
